High-throughput results: PubChem, National Center for Advancing Translational Sciences (NCATS)
An excerpt weighted towards active compounds, which were near 3.2% of everything screened.
Tau ThT inhib: inhibitors of human tau fibril formation, thioflavin T binding | P10636 | recombinant tau K18 P301L, heparin-induced fibrillization, ThT fluorescence | Potency, µM (titrated, usually from 57.4 µM), actives largely listed as inhibitors | 270,000 compounds, 2.1% hits | AID 1460; note: nearly all actives have a fitted effect of over 55% in size
Target sequence (P10636 561-689 P618L limits assumed): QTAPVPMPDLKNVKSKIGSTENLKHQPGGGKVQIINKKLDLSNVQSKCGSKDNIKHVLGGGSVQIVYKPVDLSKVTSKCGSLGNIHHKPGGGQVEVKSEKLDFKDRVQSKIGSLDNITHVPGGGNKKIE
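Tau K18 P301L fragment (15 uM unlabeled plus 0.24 uM Alexa 594-labeled) in 100 mM sodium acetate pH 7 with compound, fibrillization induced by 20 uM heparin for 6 hr at 37 C. Thioflavin T (30 uM) added, fluorescence read after 1 hr (ex 450, em 510 nm).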
TexasRed fluor: counter-screen for TRb-SRC2 inhibitors: fluorescence interference; TRb/SRC2 Texas Red total fluorescence interference; Potency, µM (series often up to 106 µM); 280,000 compounds, 0.29% hits; AID 1479; active = well fitted curve in either direction with a large enough effect; inconclusive = small, poorly fitted or top-dose-only effect
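Human TRβ ligand-binding domain (0.6 uM) and Texas Red SRC2 peptide (20 nM) in Tris buffer with 1 uM T3 and 5% DMSO were incubated with pinned compound for 5 hr at ambient temperature. Total fluorescence was computed as S + 2P (555/632 nm).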
TRb SRC2 PPI: disrupts binding of human TR beta to SRC2. TRbeta-SRC2 peptide binding, fluorescence polarization; receptor liganded with 1 µM T3. 280,000 compounds, 0.065% hits. P10828. Potency, µM (titrated, usually from 106 µM), usual class: inhibitors; note: nearly all actives have a fitted effect of over 50% in size
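Fluorescence polarization of 20 nM Texas Red SRC2 peptide with 0.6 uM human TRb ligand-binding domain, in Tris buffer with 1uM T3 and 5% DMSO. Incubated 5 hr ambient; normalized to unbound and bound controls.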
Tau FP inhib: blocks human tau fibril formation measured by polarization. P10636. K18 P301L tau heparin fibrillization, Alexa594 FP, 6 h. Potency, µM (highest dose often 57.7 µM), hits mostly inhibitors. 280,000 compounds, 0.39% hits. AID 1468; note: nearly all actives have a fitted effect of over 55% in size
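Recombinant K18 P301L […], labeled with Alexa 594 at 0.24 uM over 15 uM unlabeled; heparin inducer 20 uM final; 37 C, 6 hr; FP endpoint.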
Tau fluor cs: counter-screen for tau fibril formation inhibitors. tau K18 P301L (four-repeat tau fragment) Alexa594 fluorescence, heparin fibrillization. Potency, µM (series often up to 57.7 µM). 280,000 compounds, 0.93% hits. AID 1463; note: nearly all actives have a fitted effect of over 55% in size
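Human K18 P301L tau (15 uM unlabeled plus 0.24 uM Alexa 594-labeled, final) in 100 mM sodium acetate pH 7 was mixed with compound and 20 uM heparin and incubated 6 hr at 37 C.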
GoLoco inh red: blocks human Gai1 binding to RGS12 GoLoco peptide, red readout. P63096. Gai1:RGS12 GoLoco peptide FP, rhodamine, 10 min. Potency, µM (titrated, usually from 61.6 µM), hits mostly inhibitors. 230,000 compounds, 0.44% hits. AID 880; active = well fitted inhibition curve with a large enough effect, not every such curve was filed as active; inactive = no such curve, though single readings can be large or run the other way; note: nearly all actives have a fitted effect of over 30% in size
Target sequence (P63096 whole entry, looked up): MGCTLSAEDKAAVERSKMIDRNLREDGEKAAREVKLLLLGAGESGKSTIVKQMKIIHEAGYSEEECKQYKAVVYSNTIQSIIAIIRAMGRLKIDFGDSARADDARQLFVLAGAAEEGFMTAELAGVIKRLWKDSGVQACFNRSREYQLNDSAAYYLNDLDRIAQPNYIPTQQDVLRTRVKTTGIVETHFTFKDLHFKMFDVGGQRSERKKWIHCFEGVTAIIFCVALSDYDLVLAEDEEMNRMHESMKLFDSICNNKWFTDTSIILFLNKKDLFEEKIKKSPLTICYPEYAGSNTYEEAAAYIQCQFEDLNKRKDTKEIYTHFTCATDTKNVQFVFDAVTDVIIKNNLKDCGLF
Each line names hits and unclear results; the compound was inactive in the other large screens; [ ] = dose if it differs, or a comment. Unless noted, calls come from the whole dose curve; as a rule, active = well fitted curve in the direction sought with a large enough effect; inconclusive = small, poorly fitted or top-dose-only effect, or another doubt; inactive = no such curve, though single readings can be large; an effect the other way counts as inactive or inconclusive.

COC(=O)C1(Cc2ccccc2)C=C2C(=C(c3ccccc3)C(=O)C2C)CN1 (stereo unspecified)	none
Cc1[nH]c2ccccc2c1/C=N/n1cnnc1	none
CC1C/C(=C/c2ccccn2)C(=O)/C(=C/c2ccccn2)C1 (stereo unspecified)	Tau ThT inhib 10µM, Tau FP inhib 8.9µM
COC/C=C/C1=CC2=CC(=O)C(C)(OC(=O)c3cnc4ccccc4n3)C(=O)C2=CN1CCc1ccccn1 (stereo unspecified)	none
COc1ccccc1CNC(=O)CN1C(=O)CCc2cc(S(=O)(=O)N3CCCCC3)ccc21	none (no result: GoLoco inh red)
CSCC[C@H](NC(=O)[C@H](Cc1c[nH]c2ccccc12)NC(=O)CCNC(=O)OC(C)(C)C)C(=O)N[C@@H](CC(=O)O)C(=O)N[C@@H](Cc1ccccc1)C(N)=O	none (no result: Tau ThT inhib, Tau FP inhib, Tau fluor cs, GoLoco inh red)
CCN1C/C(=C/c2ccc(N3CCOCC3)cc2)C(=O)/C(=C/c2ccc(N3CCOCC3)cc2)C1	Tau ThT inhib 0.63µM (no result: GoLoco inh red)
COc1ccc(NC(=O)/C(Cl)=C(/Cl)S(=O)(=O)Cc2ccccc2)cn1	Tau ThT inhib 7.1µM, Tau FP inhib inconclusive
O=C(Nc1ccccc1)Nc1cccc(C(F)(F)F)c1	Tau FP inhib inconclusive
CN(C)c1ccc(C(=O)/C=C/c2ccco2)cc1	Tau ThT inhib 10µM
O=C(NCCc1nc2ccccc2[nH]1)c1cccc(Br)c1	none
CCOC(=O)c1cc(C#N)c(SCC(=O)OC)[nH]c1=O	Tau ThT inhib inconclusive
COc1ccc(N=Nc2cnc(C)nc2-c2ccccc2)cc1	Tau ThT inhib 18µM, Tau fluor cs inconclusive
S=C(N=Nc1ccccc1)NNc1ccccc1	Tau ThT inhib 25µM, Tau FP inhib inconclusive, Tau fluor cs 20µM[quencher]
CN1C(=O)Cc2cc(S(=O)(=O)NCc3cccs3)ccc21	none
COc1ccc2c(Cl)c(C(=O)N/N=C/c3c(C)[nH]c4ccccc34)sc2c1	Tau ThT inhib 4.5µM, Tau fluor cs 11µM[quencher] (no result: GoLoco inh red)
O=C(CNc1cccc2ccccc12)N/N=C/c1ccc(C(=O)O)cc1	Tau ThT inhib inconclusive
COC(=O)N1CCC2(CCN(Cc3cc(C(F)(F)F)cc(C(F)(F)F)c3)CC2)CC1	none (no result: Tau ThT inhib, TexasRed fluor, TRb SRC2 PPI, Tau FP inhib, Tau fluor cs)
COC(=O)C1=C(C(=O)OC)[C@@H]2N(Cc3ccccc3)c3ccccc3[C@@]23C[C@@H](C(=O)OC)N(S(=O)(=O)c2c(C)noc2C)C3=N1	none
O=C1[C@H]2[C@H]3[C@H](O)[C@H](O)C/C(=N/OC[C@@H](O)COCc4ccco4)[C@@H]3CC[C@@H]2C(=O)N1C1CCCCC1	none (no result: GoLoco inh red)
O=C1c2ccccc2-c2onc3ccc(Oc4ccccc4)c1c23	Tau ThT inhib 4.5µM, Tau FP inhib inconclusive, Tau fluor cs 6.3µM[quencher]
Cn1cnnc1SCC(=O)c1cc2ccccc2oc1=O	Tau ThT inhib 28µM, Tau FP inhib inconclusive, Tau fluor cs inconclusive
COc1ccccc1N1CCN(CC2CN3C(=O)N(C)c4ccccc4C3=N2)CC1 (stereo unspecified)	none
NC(=O)NNc1ccccc1	none
CC1(C)N=C(SCc2ccc(F)cc2)c2ccccc2N1	Tau ThT inhib inconclusive, Tau fluor cs 11.2µM[quencher] (no result: GoLoco inh red)
N=C1/C(=C/c2ccc(-c3cccc(C(=O)O)c3)o2)C(=O)N=C2SC=C(c3ccccc3)N12	Tau ThT inhib 4.5µM, TexasRed fluor inconclusive
COc1ccc(-c2ccoc2)cc1C1C2C=CCC(C)C2C(=O)N1Cc1ccccc1 (stereo unspecified)	none (no result: Tau ThT inhib, Tau FP inhib, Tau fluor cs, GoLoco inh red)
O=C(Nc1cccc([N+](=O)[O-])c1)Nc1cccs1	Tau ThT inhib inconclusive, Tau fluor cs 20µM[quencher]
